Test results reported in PubChem BioAssay AID463082 (The Scripps Research Institute Molecular Screening Center, 2010).
About 4,900 (1.5%) of roughly 330,000 compounds were called active.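 Rule for the calls: active = inhibition above the mean inhibition across the screen plus 3 SD (cut at about 25% in these data); inactive = the rest.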 The list comes from a sample in which actives are over-represented; it also holds similar structures and randomly drawn compounds.

Each compound was assayed against Platelet-activating factor acetylhydrolase (Homo sapiens) (UniProt Q13093) (assay: inhibition of plasma PAF acetylhydrolase – biochemical, fluorescence polarization, human, primary screen (AID 463082;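 note: inhibitors block binding of the rhodamine activity-based probe so polarization drops; 0% = enzyme with DMSO and 100% = wells lacking pPAFAH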)). Conditions: recombinant pPAFAH, FP-rhodamine probe fluorescence polarization; at 3.39 µM; stronger effect = higher value.
Chain of Platelet-activating factor acetylhydrolase (Homo sapiens) (Q13093 whole entry, looked up): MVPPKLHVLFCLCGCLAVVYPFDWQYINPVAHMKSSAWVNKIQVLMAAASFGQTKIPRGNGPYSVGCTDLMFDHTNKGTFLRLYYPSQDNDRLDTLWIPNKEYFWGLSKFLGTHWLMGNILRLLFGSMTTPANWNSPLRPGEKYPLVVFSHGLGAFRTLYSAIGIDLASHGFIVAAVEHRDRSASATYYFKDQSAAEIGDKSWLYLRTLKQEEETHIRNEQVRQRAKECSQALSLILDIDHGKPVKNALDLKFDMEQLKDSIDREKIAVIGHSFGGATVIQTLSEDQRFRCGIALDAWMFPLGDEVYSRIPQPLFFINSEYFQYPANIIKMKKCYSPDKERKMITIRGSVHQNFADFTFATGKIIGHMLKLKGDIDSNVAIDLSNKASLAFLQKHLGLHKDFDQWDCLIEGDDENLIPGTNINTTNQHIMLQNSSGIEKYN

Row | Compound | inhibition
1 | CSc1nc2ccc(C)cc2c(=O)n1-c1cccnc1 | -1.83% (inactive)
2 | Cc1nn(-c2ccccc2)c(C)c1NC(=O)COC(=O)Cc1ccccc1 | 46.5% (active)
3 | NCCc1ccc(S(=O)(=O)F)cc1 | 59.5% (active)
4 | COc1ccc(N2C(=O)/C(=C/c3ccco3)C(=O)NC2=S)cc1 | 39.7% (active)
5 | CN1CCN(Cc2ccc(OC(F)(F)F)cc2)CC1 | -4.99% (inactive)
6 | COc1cccc(C(=O)N2C[C@H]3C[C@@H](C2)c2cccc(=O)n2C3)c1 | 3.04% (inactive)
7 | O=C1NC(=O)N(c2ccccc2)C(=O)/C1=C/c1ccc([N+](=O)[O-])s1 | 58% (active)
8 | Cc1ccccc1N1C(=O)NC(=O)/C(=C\c2cc(C)n(C)c2C)C1=O | -0.82% (inactive)
9 | O=C(CN1CCCC1=O)NCCc1ccccc1 | 6.04% (inactive)
10 | C/C(=N/O)c1ccc2ccc3ccccc3c2c1 | 1.83% (inactive)
11 | COC(=O)C1=C(c2cc3ccccc3s2)C[C@@H]2CC[C@H]1N2C(=O)NC(C)C | 4.37% (inactive)
12 | CCOC(=O)C1CN(C)CCC1=O (stereo not given) | 4.48% (inactive)
13 | COc1ccccc1NC(=O)N1C[C@@H]2C[C@@H](C1)c1cccc(=O)n1C2 | 5.55% (inactive)
14 | O=c1[nH]c(CN2CC=C(c3ccccc3)CC2)nc2scc(-c3cccs3)c12 | 8.85% (inactive)
15 | O=C1CC(=O)N(Cc2ccccc2)C(=O)N1CCCCCCN1C(=O)CC(=O)N(Cc2ccccc2)C1=O | 41.3% (active)
16 | Cc1ccccc1NC(=O)COC(=O)c1cc(C)n(C2CC2)c1C | 3.84% (inactive)
17 | COC(=O)C1=C(c2ccc(C(C)=O)cc2)C[C@@H]2CC[C@H]1N2C(=O)NCCNC(C)=O | 3.68% (inactive)
18 | COc1ccc(CN2C(=O)NC(=O)/C(=C\c3ccc(OC)c(OC)c3OC)C2=O)cc1 | 2.22% (inactive)
19 | O=C(COC(=O)Cc1ccccc1)Nc1ccc(F)cc1 | 23.1% (inactive)
20 | CN(C)c1ccc(/C=C2\CC3C4CC=C5CC(O)CCC5(C)C4CCC3(C)C2=O)cc1 (stereo not given) | 3.94% (inactive)
21 | Cn1cc(C(=O)OCC(=O)N2CCCC2)c2ccccc21 | -2.21% (inactive)
22 | C=Cn1ccnc1P(=S)(c1cc(N(CC)CC)ns1)c1nccn1C=C | -4.36% (inactive)
23 | CC(C)(C)c1ccc(CN2C(=O)CN=C(c3ccccc3)c3ccccc32)cc1 | -2.71% (inactive)
24 | COc1cccc(N2C(=O)NC(=O)/C(=C\c3cn(C)c4ccccc34)C2=O)c1 | 0.95% (inactive)
25 | O=[N+]([O-])c1ccc(C2C3C(c4ccccc4)=NC4(CCCCC4)N32)cc1 (stereo not given) | 6.5% (inactive)
